Reference: ChEMBL document CHEMBL3988442, “University of Dundee, Small-Polar-MMV Screening Library” (2021)
For some assays here: Entries with a potency or affinity are not part of this list.

What was measured:
Set-up in all cases: scale not given: direction of the effect not stated beside the values
[1] = target: Protein translocase subunit SecA (Escherichia coli (strain K12)) (UniProt P10408); assay: Assay to Identify E. coli SecA ATPase Inhibitors; assay type: functional; settings: 30 µM
[2] = target: T1, Ubiquitin-activating enzyme e1, putative (Leishmania donovani (strain BPK282A1)) (UniProt E9BSI1); assay: Leishmania donovani Ubiquitin Activating Enzyme (LdE1); assay type: functional; settings: 30 µM
T1 sequence (whole entry): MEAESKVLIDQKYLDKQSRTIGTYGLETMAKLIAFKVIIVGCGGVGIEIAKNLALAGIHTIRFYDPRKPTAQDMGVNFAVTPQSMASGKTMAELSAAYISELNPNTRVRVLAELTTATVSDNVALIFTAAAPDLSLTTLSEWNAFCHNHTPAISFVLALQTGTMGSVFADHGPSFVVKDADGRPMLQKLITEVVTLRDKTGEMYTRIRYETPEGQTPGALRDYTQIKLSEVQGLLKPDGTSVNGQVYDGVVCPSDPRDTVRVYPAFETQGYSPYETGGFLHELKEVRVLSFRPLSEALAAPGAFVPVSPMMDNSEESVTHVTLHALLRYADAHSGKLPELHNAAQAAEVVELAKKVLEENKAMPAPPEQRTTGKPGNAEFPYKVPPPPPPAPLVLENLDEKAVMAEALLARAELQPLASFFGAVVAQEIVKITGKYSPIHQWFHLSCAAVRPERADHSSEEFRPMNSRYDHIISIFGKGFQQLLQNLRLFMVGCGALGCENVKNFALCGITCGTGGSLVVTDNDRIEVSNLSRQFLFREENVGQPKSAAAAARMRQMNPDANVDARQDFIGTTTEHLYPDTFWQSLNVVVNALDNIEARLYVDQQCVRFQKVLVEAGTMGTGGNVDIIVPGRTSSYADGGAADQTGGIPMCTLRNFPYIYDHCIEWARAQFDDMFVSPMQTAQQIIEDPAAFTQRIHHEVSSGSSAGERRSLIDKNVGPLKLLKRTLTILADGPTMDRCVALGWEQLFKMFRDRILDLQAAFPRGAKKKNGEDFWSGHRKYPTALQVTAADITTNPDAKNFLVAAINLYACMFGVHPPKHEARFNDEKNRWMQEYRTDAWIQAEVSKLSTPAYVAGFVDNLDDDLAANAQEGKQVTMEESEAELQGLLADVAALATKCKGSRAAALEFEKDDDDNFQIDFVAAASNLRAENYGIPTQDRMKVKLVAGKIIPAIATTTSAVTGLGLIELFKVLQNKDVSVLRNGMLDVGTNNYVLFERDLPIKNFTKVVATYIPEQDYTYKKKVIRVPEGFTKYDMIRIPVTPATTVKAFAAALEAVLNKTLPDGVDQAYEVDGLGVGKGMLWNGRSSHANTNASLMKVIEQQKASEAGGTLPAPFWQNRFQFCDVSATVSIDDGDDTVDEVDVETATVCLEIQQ

[3] = target: AMP-activated protein kinase, AMPK (Homo sapiens) (UniProt P54646+O43741+P54619+Q9UGJ0+Q9Y478+Q13131+Q9UGI9); assay: AMP-dependent Kinase enzyme assay. An in vitro enzyme assay that detects ADP turnover that is directly proportional to AMPK activity. This uses naive AMPK that is activated during the assay with MK-8722; assay type: functional; settings: 30 µM
[4] = target: Sialic acid-binding Ig-like lectin 9 (Homo sapiens) (UniProt Q9Y336); assay: Hs-Siglec9 ALPHAscreen SOP 20170721; settings: 10 µM
Trypanosoma cruzi = assay: Trypanosoma cruzi phosphomannomutase and mannose-1-phosphate guanylyltransferase assay; assay type: functional; settings: 10 µM
[5] = target: T2, Arginase-2, mitochondrial (Homo sapiens) (UniProt P78540); assay: in vitro enzyme assay to detect the production of urea directly proportional to the activity of Arginase II; assay type: functional; settings: 33.3 µM; note: in the data most compounds retested in dose-response had high values
T2 sequence (whole entry): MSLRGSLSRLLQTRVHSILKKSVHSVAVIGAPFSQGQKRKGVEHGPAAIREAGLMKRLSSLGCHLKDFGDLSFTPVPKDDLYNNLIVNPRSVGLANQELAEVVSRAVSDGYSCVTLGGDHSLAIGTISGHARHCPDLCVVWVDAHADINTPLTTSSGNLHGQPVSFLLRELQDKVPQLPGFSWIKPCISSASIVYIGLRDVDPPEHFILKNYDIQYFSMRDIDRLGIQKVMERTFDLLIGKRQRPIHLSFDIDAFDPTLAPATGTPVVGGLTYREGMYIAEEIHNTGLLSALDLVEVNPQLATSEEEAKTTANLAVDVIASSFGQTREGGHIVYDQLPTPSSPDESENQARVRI

[6] = target: T3, Proteasome subunit beta (Trypanosoma cruzi) (UniProt O96673); assay: Trypanosoma cruzi proteasome chymotrypsin-like activity (TcProtChymo) assay.; note: in the data most compounds retested in dose-response had high values; assay type: functional; settings: 9.37 µM
T3 sequence (whole entry): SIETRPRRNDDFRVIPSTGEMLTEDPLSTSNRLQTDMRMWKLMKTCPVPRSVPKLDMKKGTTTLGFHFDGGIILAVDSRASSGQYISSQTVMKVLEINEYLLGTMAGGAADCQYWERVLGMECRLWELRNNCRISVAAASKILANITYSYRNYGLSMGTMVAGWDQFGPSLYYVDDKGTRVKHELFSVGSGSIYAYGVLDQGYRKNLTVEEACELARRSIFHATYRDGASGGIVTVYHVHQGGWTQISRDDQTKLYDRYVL

Homo sapiens = species: Homo sapiens; assay: To identify inhibition of the IFN signalling (Jak-Stat) pathway via expression of an eGFP reporter gene under the control of an IFN-stimulated response element (ISRE) containing MxA promoter.; assay type: functional; settings: 30 µM
[7] = target: T4, Tyrosyl-tRNA synthetase, putative (Trypanosoma cruzi (strain CL Brener)) (UniProt Q4DSP6); assay: Trypanosoma cruzi tyrosyl tRNA synthetase (TcYRS) _High Tyrosine SOP; assay type: functional; settings: 30 µM; note: in the data most compounds retested in dose-response had high values
T4 sequence (whole entry): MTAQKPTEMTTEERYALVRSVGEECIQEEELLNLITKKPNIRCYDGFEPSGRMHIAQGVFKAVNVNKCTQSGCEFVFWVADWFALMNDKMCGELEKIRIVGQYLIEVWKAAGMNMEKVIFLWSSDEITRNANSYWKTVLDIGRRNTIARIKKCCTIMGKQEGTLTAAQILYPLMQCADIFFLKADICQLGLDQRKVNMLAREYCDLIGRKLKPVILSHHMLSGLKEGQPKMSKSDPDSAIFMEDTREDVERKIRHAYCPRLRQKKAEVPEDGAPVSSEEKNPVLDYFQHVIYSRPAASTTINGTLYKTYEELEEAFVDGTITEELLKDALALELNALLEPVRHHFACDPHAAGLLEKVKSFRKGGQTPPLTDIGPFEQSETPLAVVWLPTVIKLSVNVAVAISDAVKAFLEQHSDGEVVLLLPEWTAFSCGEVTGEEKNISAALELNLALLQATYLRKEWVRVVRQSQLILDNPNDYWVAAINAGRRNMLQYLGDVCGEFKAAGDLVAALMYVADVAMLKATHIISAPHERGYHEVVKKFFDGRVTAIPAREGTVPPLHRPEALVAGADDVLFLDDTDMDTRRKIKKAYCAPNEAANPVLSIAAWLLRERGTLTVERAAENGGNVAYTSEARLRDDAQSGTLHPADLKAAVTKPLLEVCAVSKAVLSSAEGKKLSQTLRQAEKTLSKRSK

[8] = target: T4, Tyrosyl-tRNA synthetase, putative (Trypanosoma cruzi (strain CL Brener)); assay: Trypanosoma cruzi tyrosyl tRNA synthetase (TcYRS) SOP; assay type: functional; settings: 30 µM
[9] = target: Chromo domain-containing protein 1 (Saccharomyces cerevisiae (strain ATCC 204508 / S288c) (Baker's yeast)) (UniProt P32657); assay: ScCHD-1 Enzyme Inhibition Assay; assay type: functional; settings: 30 µM; note: in the data most compounds retested in dose-response had high values
Chain of Chromo domain-containing protein 1 (Saccharomyces cerevisiae (strain ATCC 204508 / S288c) (Baker's yeast)) (P32657 whole entry, the tested form may be a part): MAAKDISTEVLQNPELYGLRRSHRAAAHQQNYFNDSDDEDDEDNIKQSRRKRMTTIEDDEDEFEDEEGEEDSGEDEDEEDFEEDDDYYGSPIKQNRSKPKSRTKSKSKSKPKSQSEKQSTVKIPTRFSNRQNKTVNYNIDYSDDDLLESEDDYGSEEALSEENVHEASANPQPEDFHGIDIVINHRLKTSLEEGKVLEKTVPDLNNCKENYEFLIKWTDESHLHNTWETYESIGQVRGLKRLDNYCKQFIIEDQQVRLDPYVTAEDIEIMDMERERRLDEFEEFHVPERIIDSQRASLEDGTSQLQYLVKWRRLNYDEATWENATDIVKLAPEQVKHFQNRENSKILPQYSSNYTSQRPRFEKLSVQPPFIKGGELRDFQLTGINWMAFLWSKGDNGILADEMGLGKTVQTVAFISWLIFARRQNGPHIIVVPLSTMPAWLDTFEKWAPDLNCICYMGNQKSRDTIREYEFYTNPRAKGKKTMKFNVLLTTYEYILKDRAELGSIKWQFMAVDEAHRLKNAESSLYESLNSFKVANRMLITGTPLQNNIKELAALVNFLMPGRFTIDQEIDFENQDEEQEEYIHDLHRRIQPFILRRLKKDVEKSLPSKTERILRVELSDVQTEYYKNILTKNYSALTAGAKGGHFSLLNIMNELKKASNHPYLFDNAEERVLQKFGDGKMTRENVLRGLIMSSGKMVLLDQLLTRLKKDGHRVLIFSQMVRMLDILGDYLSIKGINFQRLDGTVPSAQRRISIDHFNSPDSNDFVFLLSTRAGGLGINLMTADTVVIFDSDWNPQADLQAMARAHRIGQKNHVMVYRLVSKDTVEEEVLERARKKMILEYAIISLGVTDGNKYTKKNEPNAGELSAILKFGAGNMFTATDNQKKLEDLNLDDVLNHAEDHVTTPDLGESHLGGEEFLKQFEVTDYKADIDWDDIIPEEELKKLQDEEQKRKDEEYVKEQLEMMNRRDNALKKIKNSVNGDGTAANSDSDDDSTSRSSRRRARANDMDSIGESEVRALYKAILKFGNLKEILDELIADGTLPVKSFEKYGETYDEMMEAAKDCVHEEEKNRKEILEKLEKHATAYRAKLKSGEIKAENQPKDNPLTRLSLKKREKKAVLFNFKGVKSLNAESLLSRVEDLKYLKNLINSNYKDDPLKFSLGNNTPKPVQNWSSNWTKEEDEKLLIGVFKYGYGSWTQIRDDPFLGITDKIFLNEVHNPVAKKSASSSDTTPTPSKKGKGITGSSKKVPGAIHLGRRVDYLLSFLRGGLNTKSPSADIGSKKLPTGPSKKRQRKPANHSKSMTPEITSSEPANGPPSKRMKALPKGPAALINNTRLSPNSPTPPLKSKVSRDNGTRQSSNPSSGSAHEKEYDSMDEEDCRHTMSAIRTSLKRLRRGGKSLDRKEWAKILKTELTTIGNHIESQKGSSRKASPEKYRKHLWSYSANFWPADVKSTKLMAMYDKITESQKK

Chain of Protein translocase subunit SecA (Escherichia coli (strain K12)) (P10408 whole entry): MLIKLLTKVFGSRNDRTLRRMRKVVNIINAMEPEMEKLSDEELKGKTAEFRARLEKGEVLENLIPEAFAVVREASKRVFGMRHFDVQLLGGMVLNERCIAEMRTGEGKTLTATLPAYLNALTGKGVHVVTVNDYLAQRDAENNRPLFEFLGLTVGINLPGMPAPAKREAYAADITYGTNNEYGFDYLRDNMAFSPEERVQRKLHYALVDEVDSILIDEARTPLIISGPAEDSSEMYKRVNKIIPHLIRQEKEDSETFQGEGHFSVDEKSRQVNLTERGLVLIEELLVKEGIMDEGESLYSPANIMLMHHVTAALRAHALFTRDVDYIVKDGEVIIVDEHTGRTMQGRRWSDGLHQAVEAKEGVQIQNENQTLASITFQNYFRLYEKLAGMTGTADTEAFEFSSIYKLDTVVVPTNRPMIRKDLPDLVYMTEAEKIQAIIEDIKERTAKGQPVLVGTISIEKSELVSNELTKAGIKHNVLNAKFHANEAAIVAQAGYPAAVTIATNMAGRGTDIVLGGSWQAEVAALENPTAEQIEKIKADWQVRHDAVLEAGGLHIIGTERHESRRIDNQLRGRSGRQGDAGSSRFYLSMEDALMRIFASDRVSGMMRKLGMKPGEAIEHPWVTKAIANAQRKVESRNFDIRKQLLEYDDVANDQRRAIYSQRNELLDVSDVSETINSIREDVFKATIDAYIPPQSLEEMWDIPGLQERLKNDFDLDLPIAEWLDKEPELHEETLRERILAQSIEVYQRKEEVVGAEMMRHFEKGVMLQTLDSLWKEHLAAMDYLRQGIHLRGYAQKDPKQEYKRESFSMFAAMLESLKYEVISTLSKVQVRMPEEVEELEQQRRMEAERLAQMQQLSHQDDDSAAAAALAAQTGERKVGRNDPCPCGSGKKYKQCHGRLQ
Chain of Sialic acid-binding Ig-like lectin 9 (Homo sapiens) (Q9Y336 whole entry): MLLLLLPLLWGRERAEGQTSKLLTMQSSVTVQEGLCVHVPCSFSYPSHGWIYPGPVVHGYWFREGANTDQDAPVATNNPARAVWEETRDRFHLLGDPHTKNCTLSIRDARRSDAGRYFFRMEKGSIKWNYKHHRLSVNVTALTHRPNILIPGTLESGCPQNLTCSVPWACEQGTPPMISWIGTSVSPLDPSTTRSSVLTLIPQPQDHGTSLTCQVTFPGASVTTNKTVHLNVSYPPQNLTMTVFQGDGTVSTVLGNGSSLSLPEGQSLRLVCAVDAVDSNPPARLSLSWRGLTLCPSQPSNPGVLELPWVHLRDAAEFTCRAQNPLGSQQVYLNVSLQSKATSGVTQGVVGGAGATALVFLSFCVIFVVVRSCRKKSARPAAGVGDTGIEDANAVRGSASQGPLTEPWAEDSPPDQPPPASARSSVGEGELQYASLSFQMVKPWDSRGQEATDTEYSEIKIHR

Structure (SMILES)	Percent Effect [1] [%]	Percent Effect [2] [%]	Percent Effect [3] [%]	Percent Effect [4] [%]	Percent Effect (Trypanosoma cruzi) [%]	Percent Effect [5] [%]	Percent Effect [6] [%]	Percent Effect (Homo sapiens) [%]	Percent Effect [7] [%]	Percent Effect [8] [%]	Percent Effect [9] [%]
Cc1c(C(=O)N2CCCC2c2cnn(C)c2)nnn1-c1ccccc1 (configuration not stated)	-5.12	13.5	-11.2	15.4	4.55	-3.14	9.87	8.27	0.99	13.4	-7.97
CC(C)Oc1ncccc1CNC(=O)N1CCC(C(N)=O)C1 (configuration not stated)	-6.99	5.26	-1.63	3.84	-4.51	2.68	2	23.8	1.47	7.32	-0.235
Cc1nc(Nc2ncccn2)cc(C2CCCN2CC(C)C)n1 (configuration not stated)	-6.07	5.33	4.6	-0.413	-1.38	-2.56	-1.5	0.824	2.13	6.41	-1.78
CN(CCCOc1ccc(F)cc1)Cc1nc2c(cnn2C)c(=O)[nH]1	-0.991	15.8	0.698	-3.57	4.39	1.8	14.8	0.0389	8.37	23.5	-8.26
CC(Cn1cccn1)NC(=O)NCCc1cnn(C)c1 (configuration not stated)	1.95	2.53	-9	-14.8	-9.91	0.38	10.7	24.5	5.42	8.86	-3.48
CNS(=O)(=O)Cc1ccc(CNC(=O)Nc2cccnc2)cc1	-1.42	30.4	-9.66	-12.1	4.25	-6.08	14.2	11.1	6.4	16.5	-12.7
Cc1cc(C)n(C2CCCN(C(=O)c3cnc4onc(C)c4c3)C2)n1 (configuration not stated)	-2.86	5.2	2.66	12.3	-1.08	4.84	4.77	38.1	1.91	9.41	-15.5
O=C(Nc1nccs1)N1CCCC(N2CCNC2=O)C1 (configuration not stated)	-3.07	11	7.04	15.8	0.196	17.3	21.1	2.14	4.3	22.5	-6.39
CC(O)CN1CCN(Cc2csc(-c3ncccn3)n2)CC1 (configuration not stated)	1.21	7.89	-3.51	-8.16	-3.02	3.55	24.6	16.8	5.32	15.6	-4.73
CCc1noc(CN(C)Cc2ccc(N3CCCCC3)cc2)n1	-2.48	2.6	0.261	13	3.83	15.2	13.5	5.54	-6.45	-8.64	-6.82
O=C(O)C1(Cc2cc(-c3cccc(F)c3)no2)CCOCC1	-3.27	6.76	11.7	6.38	-3.75	-3.02	7.8	-7.88	2.15	3.9	-5.82
CC(=O)N(C)c1nc(CN2CCCCC2Cn2cncn2)cs1 (configuration not stated)	-8.24	7.79	-1	0.729	-5.99	-1.42	7.43	27.8	5.83	7.32	-6.12
NC(=O)C1CCN(C(=O)Cn2nc(-c3ccccc3)oc2=O)C1 (configuration not stated)	-4.97	7.79	1.04	8.76	2.46	-13.8	8.82	-30.7	2.15	13.6	-0.676
CN(C)C(=O)CN1CCC2(CCCN(Cc3cccn3C)C2)C1=O (configuration not stated)	-6.92	10.7	0.926	-7.4	-5.12	-3.96	18.2	10.5	1.06	1.28	-7.43
CCOCCNc1nc(C2CCCC2)nc2c1cnn2C	-4.35	2.74	6.03	-4.4	0.588	2.73	1.6	17.1	1.07	5	2.02
CC(C)Oc1ccc(CSc2nnc(CN3CCCC3=O)o2)cc1	-7.37	-5.33	-6.5	10	8.28	1.04	9.24	13.4	1.64	6.17	-3.99
CCCNC(=O)C(C)NC(=O)CCc1ccccc1Br (configuration not stated)	0.82	4.17	3.58	-5.62	-9.43	4.42	16.5	8.51	0	5.13	-1.03
N#Cc1cn(C2CC2)c(=O)n(CC(O)c2ccc(OC(F)F)cc2)c1=O (configuration not stated)	-5.26	15.8	-4.7	7.1	6.01	0	11.2	3.44	0.49	17.1	-12.4
CN(Cc1ccc(OC(F)F)cc1)C(=O)CS(=O)(=O)c1ccc(Cl)cc1	-4.93	-2.7	-0.333	6.3	8.49	-1.91	0.345	3.29	-5.82	0	-1.75
CCn1cnnc1CNC(=O)NC(C)c1cccs1 (configuration not stated)	-1.87	23.4	-0.473	11.3	1.5	-5.69	3.38	10.1	4.85	21.9	-8.5
Cc1cc(C)n(CC2CCCN2C(=O)c2ccc3c(c2)OCO3)n1 (configuration not stated)	-1.47	6.33	1.3	-3.57	2.15	-1.5	8.75	1.15	2.08	2.53	0.284
CC(C)NC(=O)N1CCN(S(=O)(=O)C2CC2)CC2(CNC(=O)C2)C1 (configuration not stated)	-6.38	18.2	0.68	2.04	4.63	0.645	7.66	9.81	2.12	11.5	-5.37
